# Laboratory results as given in PubChem BioAssay AID1159580 (chemical genetic matrix, 2015).
# Hit rate of the full screen: of about 5,500 compounds, about 2,000 (36%) were called active. Roughly 18% stayed inconclusive and do not appear here. The list shows a part of the results. Unmarked numbers belong to inactive results. Rule as the data show it: active = normalized growth mostly below about 0.91 (no sharp cut-off); inconclusive = no clear call, values can overlap the other calls; inactive = mostly above about 0.92.
# Experiment: chemical genetic growth profiling, strain panel (AID 1159580);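 also: tested at 20 µM; growth read once vehicle control cultures reached saturation at 30 °C; 1 = growth at the plate median or of vehicle wells; lower values mean less growth of the strain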
# Conditions: growth OD
compound,measurement,setting,value
CC(=O)O[C@]1(C(C)=O)CCC2C3C=C(C)C4=CC(=O)CCC4(C)C3CCC21C (stereo partly specified),normalized growth,"S. cerevisiae deletion strains, locus YKL009W, strain mrt4, hits give low values",0.963
same,normalized growth,"S. cerevisiae deletion strains, locus YKL068W, hits give low values",0.98
same,normalized growth,"S. cerevisiae deletion strains, locus YKL085W, strain MDH1 (second series), hits give low values",0.908 (active)
same,normalized growth,"S. cerevisiae deletion strains, locus YKL085W, strain MDH1, hits give low values",0.908 (active)
same,normalized growth,"S. cerevisiae deletion strains, locus YKL160W, strain elf1, hits give low values",0.955
same,normalized growth,"S. cerevisiae deletion strains, locus YKL190W, strain CNB1, hits give low values",0.93
same,normalized growth,"S. cerevisiae deletion strains, locus YKR001C, strain vps1, hits give low values",0.81 (active)
same,normalized growth,"S. cerevisiae deletion strains, locus YKR026C, strain gcn3, hits give low values",0.976
same,normalized growth,"S. cerevisiae deletion strains, locus YKR091W, strain srl3, hits give low values",0.96
same,normalized growth,"S. cerevisiae deletion strains, locus YLL001W, strain dnm1, hits give low values",0.886 (active)
same,normalized growth,"S. cerevisiae deletion strains, locus YLL026W, hits give low values",0.941
same,normalized growth,"S. cerevisiae deletion strains, locus YLL041C, strain sdh2, hits give low values",0.969
same,normalized growth,"S. cerevisiae deletion strains, locus YLR027C, strain aat2, hits give low values",0.919 (active)
same,normalized growth,"S. cerevisiae deletion strains, locus YLR039C, strain RIC1, hits give low values",0.859
same,normalized growth,"S. cerevisiae deletion strains, locus YLR058C, strain SHM2, hits give low values",0.988
same,normalized growth,"S. cerevisiae deletion strains, locus YLR102C, strain apc9, hits give low values",0.979
same,normalized growth,"S. cerevisiae deletion strains, locus YLR113W, strain HOG1, hits give low values",0.949
same,normalized growth,"S. cerevisiae deletion strains, locus YLR221C, strain rsa3, hits give low values",0.957
same,normalized growth,"S. cerevisiae deletion strains, locus YLR258W, strain gsy2, hits give low values",0.956
same,normalized growth,"S. cerevisiae deletion strains, locus YLR262C, strain YPT6 (second series), hits give low values",0.699 (active)
same,normalized growth,"S. cerevisiae deletion strains, locus YLR262C, strain YPT6, hits give low values",0.859
same,normalized growth,"S. cerevisiae deletion strains, locus YLR268W, strain sec22, hits give low values",0.913
same,normalized growth,"S. cerevisiae deletion strains, locus YLR320W, strain mms22, hits give low values",0.864 (active)
same,normalized growth,"S. cerevisiae deletion strains, locus YLR330W, strain CHS5, hits give low values",0.964
same,normalized growth,"S. cerevisiae deletion strains, locus YLR342W, strain FKS1 (second series), hits give low values",0.759 (active)
same,normalized growth,"S. cerevisiae deletion strains, locus YLR342W, strain FKS1, hits give low values",0.768 (active)
same,normalized growth,"S. cerevisiae deletion strains, locus YLR357W, strain rsc2, hits give low values",0.953
same,normalized growth,"S. cerevisiae deletion strains, locus YLR370C, strain arc18, hits give low values",0.96
same,normalized growth,"S. cerevisiae deletion strains, locus YLR371W, strain rom2, hits give low values",0.984
same,normalized growth,"S. cerevisiae deletion strains, locus YLR384C, strain iki3, hits give low values",0.964
same,normalized growth,"S. cerevisiae deletion strains, locus YLR418C, strain cdc73, hits give low values",0.627 (active)
same,normalized growth,"S. cerevisiae deletion strains, locus YML016C, strain PPZ1, hits give low values",0.992
same,normalized growth,"S. cerevisiae deletion strains, locus YML032C, strain rad52, hits give low values",0.96
same,normalized growth,"S. cerevisiae deletion strains, locus YML120C, strain ndi1, hits give low values",0.906 (active)
same,normalized growth,"S. cerevisiae deletion strains, locus YML124C, strain tub3, hits give low values",0.976
same,normalized growth,"S. cerevisiae deletion strains, locus YMR058W, strain fet3, hits give low values",0.913
same,normalized growth,"S. cerevisiae deletion strains, locus YMR078C, strain ctf18, hits give low values",0.961
same,normalized growth,"S. cerevisiae deletion strains, locus YMR125W, strain sto1, hits give low values",0.995
same,normalized growth,"S. cerevisiae deletion strains, locus YMR129W, hits give low values",0.967
same,normalized growth,"S. cerevisiae deletion strains, locus YMR205C, strain PFK2, hits give low values",0.888
same,normalized growth,"S. cerevisiae deletion strains, locus YMR223W, strain ubp8, hits give low values",0.888 (active)
same,normalized growth,"S. cerevisiae deletion strains, locus YMR231W, strain pep5, hits give low values",0.967
same,normalized growth,"S. cerevisiae deletion strains, locus YMR263W, strain SAP30, hits give low values",0.922
same,normalized growth,"S. cerevisiae deletion strains, locus YMR307W, strain GAS1, hits give low values",0.817
same,normalized growth,"S. cerevisiae deletion strains, locus YNL067W, strain RPL9B, hits give low values",0.914
same,normalized growth,"S. cerevisiae deletion strains, locus YNL071W, strain lat1, hits give low values",0.822 (active)
same,normalized growth,"S. cerevisiae deletion strains, locus YNL128W, strain TEP1, hits give low values",0.98
same,normalized growth,"S. cerevisiae deletion strains, locus YNL153C, strain GIM3, hits give low values",0.929
same,normalized growth,"S. cerevisiae deletion strains, locus YNL183C, strain NPR1, hits give low values",0.939
same,normalized growth,"S. cerevisiae deletion strains, locus YNL209W, strain ssb2, hits give low values",0.985
same,normalized growth,"S. cerevisiae deletion strains, locus YNL233W, strain BNI4, hits give low values",0.862 (active)
same,normalized growth,"S. cerevisiae deletion strains, locus YNL248C, strain rpa49, hits give low values",0.958
same,normalized growth,"S. cerevisiae deletion strains, locus YNL250W, strain rad50, hits give low values",0.938
same,normalized growth,"S. cerevisiae deletion strains, locus YNL271C, strain bni1, hits give low values",0.949
same,normalized growth,"S. cerevisiae deletion strains, locus YNL298W, strain CLA4, hits give low values",0.966
same,normalized growth,"S. cerevisiae deletion strains, locus YNL307C, strain MCK1, hits give low values",0.714 (active)
same,normalized growth,"S. cerevisiae deletion strains, locus YNL322C, strain KRE1 (second series), hits give low values",0.972
same,normalized growth,"S. cerevisiae deletion strains, locus YNL322C, strain KRE1, hits give low values",0.983
same,normalized growth,"S. cerevisiae deletion strains, locus YNR049C, strain mso1, hits give low values",0.958
same,normalized growth,"S. cerevisiae deletion strains, locus YNR052C, strain pop2, hits give low values",0.99
same,normalized growth,"S. cerevisiae deletion strains, locus YOL006C, strain TOP1, hits give low values",0.85
same,normalized growth,"S. cerevisiae deletion strains, locus YOL012C, strain htz1",0.402
same,normalized growth,"S. cerevisiae deletion strains, locus YOL147C, strain pex11, hits give low values",0.981
same,normalized growth,"S. cerevisiae deletion strains, locus YOR001W, strain rrp6, hits give low values",0.947
same,normalized growth,"S. cerevisiae deletion strains, locus YOR061W, strain CKA2, hits give low values",0.977
same,normalized growth,"S. cerevisiae deletion strains, locus YOR069W, strain VPS5, hits give low values",0.998
same,normalized growth,"S. cerevisiae deletion strains, locus YOR070C, strain gyp1, hits give low values",0.967
same,normalized growth,"S. cerevisiae deletion strains, locus YOR080W, strain dia2, hits give low values",0.953
same,normalized growth,"S. cerevisiae deletion strains, locus YOR083W, strain WHI5, hits give low values",0.9
same,normalized growth,"S. cerevisiae deletion strains, locus YOR106W, strain vam3, hits give low values",0.877
same,normalized growth,"S. cerevisiae deletion strains, locus YOR136W, strain idh2, hits give low values",0.971
same,normalized growth,"S. cerevisiae deletion strains, locus YOR144C, strain elg1, hits give low values",0.985
same,normalized growth,"S. cerevisiae deletion strains, locus YOR184W, strain ser1, hits give low values",0.746 (active)
same,normalized growth,"S. cerevisiae deletion strains, locus YOR231W, strain MKK1, hits give low values",0.961
same,normalized growth,"S. cerevisiae deletion strains, locus YOR265W, strain rbl2, hits give low values",0.954
same,normalized growth,"S. cerevisiae deletion strains, locus YOR270C, strain vph1, hits give low values",0.718 (active)
same,normalized growth,"S. cerevisiae deletion strains, locus YOR290C, strain snf2, hits give low values",0.969
same,normalized growth,"S. cerevisiae deletion strains, locus YOR316C, strain cot1, hits give low values",0.979
same,normalized growth,"S. cerevisiae deletion strains, locus YPL051W, strain arl3, hits give low values",0.922
same,normalized growth,"S. cerevisiae deletion strains, locus YPL055C, strain LGE1, hits give low values",0.828
same,normalized growth,"S. cerevisiae deletion strains, locus YPL078C, strain atp4, hits give low values",0.855 (active)
same,normalized growth,"S. cerevisiae deletion strains, locus YPL106C, strain sse1, hits give low values",1.05
same,normalized growth,"S. cerevisiae deletion strains, locus YPL240C, strain hsp82, hits give low values",0.963
same,normalized growth,"S. cerevisiae deletion strains, locus YPL241C, strain CIN2, hits give low values",0.982
same,normalized growth,"S. cerevisiae deletion strains, locus YPL256C, strain CLN2, hits give low values",0.915
same,normalized growth,"S. cerevisiae deletion strains, locus YPR119W, strain clb2, hits give low values",0.983
same,normalized growth,"S. cerevisiae deletion strains, locus YPR141C, strain kar3, hits give low values",0.972
same,normalized growth,"S. cerevisiae deletion strains, locus YPR163C, strain tif3, hits give low values",0.983
same,normalized growth,"S. cerevisiae deletion strains, locus YPR167C, strain met16, hits give low values",0.977
same,normalized growth,"S. cerevisiae deletion strains, strain wtn01, hits give low values",0.881 (active)
same,normalized growth,"S. cerevisiae strains, strain wild type, hits give low values",0.88 (active)
